# The list is not random: actives were taken first. Their share in the collection is about 6.8%.
# Spn MK inh = blocks S. pneumoniae mevalonate kinase; purified MK, PK/LDH-coupled NADH absorbance 340 nm; inhibition, % at 10 µM; 0.48% of 65,000 active; AID 555;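 active = ranked among the strongest by inhibition in the single 10 µM screen, a fixed top-ranked set picked for dose follow-up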
# Abs 340nm = absorbance at 340 nm; fold change at 10 µM; compound absorbance at 340 nm, fold over control; 65,000 tested, under 10 active;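 active = at 10 µM dose, initial 340 nm absorbance at least 2 fold that of control wells; inactive = change under 2 fold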;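 note: initial absorbance extrapolated from kinetic A340 decline of NADH oxidation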
# NADH enzymes = blocks coupling enzymes of NAD/NADH assays; IC50, µM (doses to about 10 µM), without a hit: top-dose inhibition; AID 774; 0.02% of 65,000 active; coupled PK/LDH NADH assays, four targets;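 active = single-dose screening hits from any of four coupled enzyme assays that gave an IC50 when retested across doses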;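 note: the DPM-DC format reads NADH fluorescence rather than 340 nm absorbance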
# Spn PMK inh = inhibitors of Streptococcus pneumoniae phosphomevalonate kinase | purified PMK, PK/LDH-coupled NADH absorbance 340 nm | inhibition, % at 10 µM | 0.49% of 65,000 active;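 active = top-ranked compounds by inhibition in the single 10 µM screen, taking a fixed number of the strongest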;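 note: 0% = full reaction with DMSO carrier and 100% = background rate without enzyme reaction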
# Spn DPM-DC inh = blocks S. pneumoniae diphosphomevalonate decarboxylase. calls only at 10 µM. purified DPM-DC, PK/LDH coupled NADH fluorescence. 0.49% of 65,000 active. AID 556;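 active = the 320 compounds with the highest percent inhibition in the single-dose primary screen, excluding strongly autofluorescent ones, cut at about 32% in these data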;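 note: kinetic rate of NADH fluorescence loss reporting ADP formed by the decarboxylase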
# Autofluor 339 = intrinsic fluorescence of library compounds, ex339/em460 – biochemical, MLSMR library, data from DPM-DC assay, artefact control, profiling panel | 5.5% of 65,000 active | compound autofluorescence, ex339/em460 nm, NADH buffer; stronger effect = higher value; 1 = no-compound wells, NADH background | AID 709 | fluorescence fold increase at 10 µM;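 active = at 10 µM, mean starting fluorescence two-fold or more over control wells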;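 note: signal is the first read of a kinetic run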
# Starred values were filed as active, the others as inactive; i = inactive; / = no result given; + = active, no number.
SMILES,Spn MK inh,Abs 340nm,NADH enzymes,Spn PMK inh,Spn DPM-DC inh,Autofluor 339
Cc1onc(-c2ccccc2Cl)c1C(=O)Nc1ccc(-c2cn3cccnc3n2)cc1,0.0,1.09,9.0%,18.0,/,5.24*
Cc1ccc2c(c1)c1c(n2CC2COC(C)(C)O2)C(=O)CCC1 (centres undefined),9.0,1.03,5.0%,1.0,/,2.18*
CC(C)CN(C(=O)c1ccc(=O)n(C)n1)c1nc2ccccc2s1,7.0,1.02,2.0%,14.0,i,1.05
CCN1CCN(c2cc(C)c3cc(NC(=O)c4ccncc4)ccc3n2)CC1,3.0,1.14,2.0%,2.0,i,1.05
COc1ccc2[nH]c(C(=O)O)c(CCNC(C)=O)c2c1,3.0,1.01,12.0%,11.0,i,2.49*
O=C(Nc1ccc2oc(=O)ccc2c1)c1ccco1,0.0,1.05,12.0%,12.0,i,2.84*
COc1ccc(OC)c(-c2nnc(-c3ccc(C)o3)o2)c1,12.0,1.1,11.0%,10.0,/,3.9*
Cc1cccc(OCc2nc(C#N)c(N3CC(C)CC(C)C3)o2)c1 (centres undefined),8.0,1.03,3.0%,0.0,i,1.1
CC1=CC(C)(C)Nc2ccccc21,6.0,1.03,6.0%,10.0,i,2.52*
O=C(O)c1cc(-c2ccco2)nc2ccc(Br)cc12,5.0,1.06,14.0%,16.0,i,2.6*
CS(=O)(=O)N1CCN(C(=O)c2cc(-c3ccncc3)nc3ccc(Cl)cc23)CC1,5.0,1.05,2.0%,1.0,i,1.09
COC(=O)c1cc(OC)c(OC)cc1NC(=O)c1cccnc1,3.0,1.09,5.0%,11.0,i,1.08
COc1ccc(-n2c(SCC(N)=O)nnc2-c2ccccc2F)cc1,8.0,1.03,3.0%,0.0,i,1.11
Cc1cc(C)cc(N2CC34C=CC(O3)C(C(=O)OCC(=O)NCc3ccco3)C4C2=O)c1 (centres undefined),11.0,0.99,9.0%,16.0,i,1.03
COc1cc2nc(N3CCNCC3)nc(N)c2cc1OC,9.0,1.09,5.0%,1.0,/,3.96*
O=C(NCC1CCCO1)C1CCCCN1S(=O)(=O)c1ccc(F)cc1 (centres undefined),7.0,1.05,2.0%,0.0,i,1.13
c1ccc(N2CCN(c3nc4ccccc4n4nnnc34)CC2)cc1,0.0,1.06,5.0%,15.0,i,1.78
COc1ccc2oc(=O)c(-c3nc(C)cs3)cc2c1,13.0,1.03,7.0%,0.0,/,2.16*
CCc1nn2cc(-c3ccccc3)nc2s1,10.0,1.02,7.0%,5.0,i,1.06
CCCCN(C)CCNC(=O)c1c[nH]c2ccc(S(=O)(=O)N(CC)CC)cc2c1=O,0.0,1.06,13.0%,19.0,i,3.17*
COc1ccc(-c2nnc(SCC(=O)N3CCOCC3)o2)cc1,1.0,1.01,1.0%,3.0,i,1.17
COc1ccc(OC)c(C(=O)c2ccc(C(=O)N3CCCCC3)cc2)c1,7.0,1.03,2.0%,0.0,i,1.08
COCCN1C=C(C(=O)OC)C(c2cc(Br)c(OC)c(OC)c2)C(C(=O)OC)=C1,8.0,1.07,6.0%,4.0,/,2.26*
CCOc1ccc(N(CC(=O)Nc2ccc(F)c(F)c2)S(=O)(=O)c2c(C)noc2C)cc1,7.0,0.99,6.0%,12.0,+,0.99
CCCc1cc(-c2ccc(O)c(OCC)c2)c(C#N)c(N)n1,9.0,1.07,4.0%,0.0,i,1.66
SMILES,Spn MK inh,Abs 340nm,NADH enzymes,Spn PMK inh,Spn DPM-DC inh,Autofluor 339
COc1ccc(-n2c(=O)c3c4c(sc3n(CC(=O)NCc3ccco3)c2=O)CCC4)c(OC)c1,63.0*,1.04,22.0%,3.0,i,1.08
COC(=O)c1ccc(=O)n(Cc2ccc3c(c2)OCO3)c1,5.0,1.01,3.0%,4.0,i,1.06
CCC(C)(C)NC(=O)C(OC(=O)c1cc2sccc2n1C)c1ccc(OC)cc1 (centres undefined),0.0,1.05,0.0%,0.0,i,1.03
COc1ccc(CCNC(=O)c2ccn[nH]2)cc1OC,0.0,1.01,2.0%,6.0,i,1.1
CCOC(=O)N1CCN(C(=O)Cn2nc(-c3ccc(Cl)cc3)ccc2=O)CC1,0.0,1,8.0%,25.0*,i,1.15
COC(=O)c1cc(-c2ccc3c(c2)OCO3)nc2ccccc12,8.0,1.11,8.0%,8.0,/,2.19*
CCC(=O)Nc1cccc(-c2nc3ccccc3o2)c1,0.0,1.05,1.0%,3.0,i,1.16
COCCN1C=C(C(=O)OC)C(c2ccc3c(c2)OCO3)C(C(=O)OC)=C1,5.0,1.08,6.0%,7.0,/,2.13*
S=C(c1ccc2c(c1)OCO2)N1CCCC1,12.0,1.06,5.0%,4.0,i,1.08
O=C(O)C1C2C=CC(C2)C1C(=O)Nc1ccc(C(=O)N2CCCCC2)cc1 (centres undefined),12.0,1,6.0%,7.0,i,1.04
Cn1c(Br)nc2c1c(=O)n(CC(O)COc1ccccc1)c(=O)n2C (centres undefined),20.0,0.99,10.0%,9.0,i,1.03
C=CCn1cnc2c(c1=O)c1nc3ccccc3nc1n2/N=C/c1cc(OC)c(OC)c(OC)c1,11.0,1.18,9.0%,17.0,i,1.04
O=C(c1cccn2c(=O)c3cc(Cl)ccc3nc12)N1CCN(Cc2ccc3c(c2)OCO3)CC1,0.0,1.09,9.0%,17.0,/,4.88*
COc1ccc(-c2cc(C(F)(F)F)n3nc(C(=O)N4CCCCC4)cc3n2)cc1,8.0,1.11,4.0%,0.0,/,2.26*
O=C(CN1C(=O)c2ccccc2C1=O)Nc1ccc(-c2nc3ccccc3o2)cc1,3.0,1.08,5.0%,12.0,i,1.16
CC(C)(C)n1nc2c(c1NC(=O)c1cccc(C(F)(F)F)c1)CS(=O)C2 (centres undefined),0.0,1.01,5.0%,16.0,i,1.03
CCc1ccc(NC(=O)c2ccc3c(c2)C(=O)N(Cc2ccco2)C3=O)cc1,3.0,1.06,1.0%,1.0,i,1.16
COC(=O)Nc1c(-c2ccccc2)nc2ccc(C)cn12,10.0,1.07,9.0%,7.0,/,3.77*
O=C(Nc1cccc2nsnc12)c1ccc(F)cc1,8.0,1,9.0%,14.0,i,1.41
c1csc(-c2cnc3ccccc3n2)c1,2.0,1.04,5.0%,7.0,/,3.64*
COc1ccc(-c2nc3c(n2O)CCCC3=O)cc1OC,6.0,1.12,10.0%,13.0,/,3.54*
CCC(C)c1ccc2oc(-c3ccc(NC(=O)Cn4cnc5c(=O)n(C)c(=O)n(C)c54)cc3)nc2c1 (centres undefined),0.0,1.01,0.0%,0.0,/,3.69*
CC(=O)Nc1nc2ccc(-c3nc4ccccc4o3)cc2s1,0.0,1.12,5.0%,9.0,/,2.23*
Cc1nc2nc(C)c(CCC(=O)Nc3ccc4c(c3)OCO4)c(C)n2n1,5.0,0.99,6.0%,12.0,i,1.13
O=C(c1ccccc1F)N(Cc1ccccc1)C1CCS(=O)(=O)C1 (centres undefined),29.0,1.05,44.0%,14.0,+,1.2
O=c1cc(-c2ccco2)oc2ccc(Cl)cc12,7.0,1.05,2.0%,5.0,/,2.35*
O=C(Nc1ccc2oc(-c3ccncc3)nc2c1)c1ccccc1F,14.0,1.05,15.0%,16.0,/,3.71*

# Bioassay records from PubChem.
